Results from PubChem BioAssay AID504332 (National Center for Advancing Translational Sciences (NCATS), 2011).
In all, about 350,000 compounds went through this assay and about 31,000 (8.9%) were called active. Where a call stands in place of a potency, no number is given. Inconclusive results (about 15%) are left out. This is one part of a sample in which actives are shown more often than they occur. Calls follow the shape of the dose curve; as a rule, active = well fitted inhibition curve with a large enough effect; inconclusive = small, poorly fitted or top-dose-only effect; inactive = no such curve, though single readings can be large or run the other way.

These compounds were tested against Histone-lysine N-methyltransferase EHMT2 (Homo sapiens) (UniProt Q96KQ7) (assay: qHTS Assay for Inhibitors of Histone Lysine Methyltransferase G9a). Conditions: G9a H3K9 monomethylation, AlphaScreen, 2 h; series mostly up to 59 µM.
Histone-lysine N-methyltransferase EHMT2 (Homo sapiens), sequence (Q96KQ7 913-1193 limits assumed): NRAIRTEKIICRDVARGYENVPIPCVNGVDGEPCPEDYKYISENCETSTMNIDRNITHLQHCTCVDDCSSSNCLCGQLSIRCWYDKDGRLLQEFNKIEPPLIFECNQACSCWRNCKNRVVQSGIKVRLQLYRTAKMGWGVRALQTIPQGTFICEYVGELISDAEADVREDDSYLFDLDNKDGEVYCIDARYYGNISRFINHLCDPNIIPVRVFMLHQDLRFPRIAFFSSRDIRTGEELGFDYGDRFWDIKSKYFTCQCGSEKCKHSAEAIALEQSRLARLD
Procedure, shortened: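 Compounds were preincubated with 20 nM G9a for 15 min, after which biotinylated H3K9 peptide (500 nM) and SAM (20 uM) started a 2 h room-temperature reaction. Monomethylated product was quantified by antibody-based AlphaScreen chemiluminescence.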
Also: nearly all actives have a fitted effect of over 75% in size.
Potency is read from the fitted curve at half-maximal effect.

SMILES	Potency	activity, negative = inhibition
N#Cc1ccc(N2Cc3ccccc3/C2=N/C(=O)Nc2ccc(Cl)cc2)cc1	inactive	
c1ccc2cc(OCCN3CCCC3)ccc2c1	12.6 µM (active)	
Cc1ccc(CSCC(N)C(=O)O)cc1 (stereo not given)	15.8 µM (active)	
CCOc1ccc(C2CC(=O)c3c([nH]c(C(=O)OCc4ccccc4)c3C)C2)cc1 (stereo not given)	inactive	
O=c1c(=O)n(Cc2c(F)cccc2Cl)ccn1Cc1ccccc1	inactive	
CCOc1ccccc1C(=O)NCc1ccc2c(c1)CCN2C(=O)c1ccc(F)cc1	inactive	
Brc1ccc(OCCn2ccnc2)cc1	inactive	
O=C(CS(=O)(=O)c1cccc2nsnc12)N1CCN(c2cccc(Cl)c2)CC1	inactive	
CCC1(C)Cc2c(sc3nc(SC)[nH]c(=O)c23)CO1 (stereo not given)	44.7 µM (active)	
Cc1ccc(-n2ncc3c2CC(C)(C)CC3NC(=O)CCc2cnn(C)c2)cc1 (stereo not given)		12.4% [at 102 µM] (inactive)
CCC(C)n1c(-c2cc(OC)c(OC)c(OC)c2)nc2nc3ccccc3nc21 (stereo not given)	inactive	
Cc1ccc(C(=O)NCCNS(=O)(=O)c2ccccc2)cc1	inactive	
C=CCn1c(C23CC4CC(CC(C4)C2)C3)n[nH]c1=S	3.16 µM (active)	
COc1ccc(-c2cc(C(=O)NCCCN3CCOCC3)no2)cc1	inactive	
O=C(Nc1cccc2cccnc12)c1cccc(Cl)c1	inactive	
C#CCOCCOCCOCCNc1nc(N2CCN(C(=O)CCCCCCCCCCNC(=O)[C@H](CCCCN)n3cc(C)nn3)CC2)nc(N2CCN(C(=O)CCCCCCCCCCNC(=O)[C@H](CO)n3cc(CCCSC)nn3)CC2)n1		-8.81% [at 2.33 µM] (inactive)
O=C(CCS(=O)(=O)c1cc(Br)cc2c1N(C(=O)C1CC1)CC2)Nc1ccc(Br)cc1F	inactive	
CNC(=O)CSc1nnc(CCc2ccccc2)n1-c1ccccc1	inactive	
Cc1ccnc(NS(=O)(=O)c2ccc(NC(=O)c3ccc(S(=O)(=O)N(C)C)cc3)cc2)n1		13.2% [at 102 µM] (inactive)
CCN(CC)C(=O)CN(c1cccc([N+](=O)[O-])c1)S(=O)(=O)c1ccccc1	inactive	
COC(=O)c1ccccc1NC(=O)Cn1c(=O)n(-c2cccc(C(F)(F)F)c2)c(=O)c2c(C)c(C)sc21	inactive	
O=C(COc1ccccc1Cl)Nc1ccccc1C(=O)NC1CC1	inactive	

SMILES	Potency	activity, negative = inhibition
CC(=O)c1cc2c(cc1NC(=O)Cn1nc(-c3ccc(F)cc3)ccc1=O)OCO2	inactive	
COc1ccc(Cl)cc1NC(=O)CCC(=O)c1ccc(C)cc1	inactive	
Cc1cc(Cl)c2oc(C(=O)NC(C)c3ccncn3)c(C)c2c1 (stereo not given)	inactive	
O=C(Nc1ccccc1)N1CCN(C2c3ccccc3-c3ccccc32)CC1	inactive	
O=C(COC(=O)c1cc(=O)[nH]c2ccccc12)NCc1cccc(Cl)c1		1.96% [at 12.7 µM] (inactive)
Cc1nc(SCC(=O)N2CCN(c3ccccc3)CC2)[nH]c(=O)c1C	inactive	
Cc1cccc(Cc2c(C)nc3nc(SCc4ccccc4Cl)nn3c2C)c1	inactive	
Cc1cc(C)cc(NS(=O)(=O)c2cc3c(cc2C)NC(=O)CO3)c1	inactive	
N#C/C(=C/c1ccc(N2CCCCC2)o1)C(=O)NCCc1c[nH]c2ccccc12	31.6 µM (active)	
CC1CCN(c2ccc([N+](=O)[O-])cc2C(N)=O)CC1		10.6% [at 102 µM] (inactive)
Cc1ccc(OCCNC(=O)CCNS(=O)(=O)c2ccc(Br)cc2)cc1	inactive	
Cc1n[nH]c(=O)n1-c1ccc(Oc2ccccc2)cc1	inactive	
Cc1ccc(C(=O)c2c(NC(=O)c3ccccc3)sc(C)c2C)cc1	8.91 µM (active)	
COc1ccc2c(CNCCc3ccccc3C)c(C(=O)O)n(Cc3ccccc3C)c2c1	inactive	
CSc1ccccc1NC(=O)C(C)N1C(=O)c2ccccc2S1(=O)=O (stereo not given)	inactive	
CCc1ccc(NC(=O)Cn2nnc(C(=O)NCc3ccc(OC)cc3)c2N)cc1	inactive	
COc1cccc(NC(=O)CN(C)C(=O)CSC(=S)N2CCCC2)c1	14.1 µM (active)	
O=C(CNS(=O)(=O)c1cccs1)N1CCN(c2ccccc2Cl)CC1	inactive	
Fc1ccc(-c2nc(Nc3cccc(Cl)c3)nc3c2COc2ccccc2-3)cc1	inactive	
CCN1CCN(Cc2c(O)ccc3oc(C)c(C(=O)Nc4ccc(C)cc4C)c23)CC1	inactive	
O=c1ccc(S(=O)(=O)N2CCCC2)cn1Cc1nc(-c2ccccc2)no1		-6.5% [at 2.33 µM] (inactive)
CC(=O)OC(COc1ccc(F)cc1)Cn1cnc2ccccc21 (stereo not given)	inactive	

SMILES	Potency	activity, negative = inhibition
O=C(N/N=C/c1c(Cl)[nH]c2ccccc12)c1sc2ccccc2c1Cl	inactive	
CCCCCc1c(C)nc(N2CCN(Cc3ccc4c(c3)OCO4)CC2)[nH]c1=O	inactive	
O=C(NC1CCCC1)C(c1ccco1)N(C(=O)c1ccco1)c1ccc(F)cc1 (stereo not given)		-10.7% [at 102 µM] (inactive)
CCCc1cc(C(=O)Nc2ccc(Cl)cn2)cs1	inactive	
CCS(=O)(=O)N1Cc2ccccc2CC1C(=O)Nc1nc2ccc(F)cc2s1 (stereo not given)	31.6 µM (active)	
CCc1ccc(Sc2cc(C(=O)NCCCOC(C)C)c3ccccc3n2)cc1	inactive	
CC(C)[C@@H]1NC(=O)c2cc([N+](=O)[O-])cc(I)c2NCCC[C@@H](C(=O)NC(CC(=O)O)C(N)=O)NC(=O)[C@H](CO)NC1=O (stereo not given in full)	inactive	
N#C/C(=C\c1cccc(F)c1)c1nc(-c2cc3c(ccc4ccccc43)oc2=O)cs1	inactive	
Cc1ccc(S(=O)(=O)N2CCN(c3ccccc3)CC2)cc1C	inactive	
CC(C)c1ccc(NC(=S)NNc2ccc(Cl)c(C(=O)O)c2)cc1	10 µM (active)	
CCOC(=O)c1c(NC(C)=O)sc2c(O)c(Br)ccc12	1.58 µM (active)	
N#Cc1c(C(F)(F)F)cc(-c2ccc(Cl)cc2)nc1SCC(=O)O	inactive	
O=C(COC(=O)CNC(=O)C1CCCCC1)NCc1ccccc1		3.72% [at 12.7 µM] (inactive)
CN1C(=O)/C(=C\c2cc(Br)cs2)c2ccccc21	10 µM (active)	
COc1ccc(-c2c(-c3cc(OC)cc(OC)c3)n(C)c3ccc(-c4ccn[nH]4)cc23)cc1		2.71% [at 0.501 µM] (inactive)
Cc1ccccc1C(OCC(O)CN1CCCCC1CCO)c1ccccc1 (stereo not given)	inactive	
Cc1ccc(-c2nnc(CN3CCN(C)CC3)o2)cc1	inactive	
C/C(=N/OC(=O)c1ccc(Br)cc1)c1ccc(C)cc1	inactive	
Cc1nc2cc(C(F)(F)F)ccc2n1CCNc1nc(-c2cc(Cl)c(N)c(Cl)c2)cs1	39.8 µM (active)	
O=C1CN(C(=O)COc2c(Cl)cccc2Cl)c2ccccc2N1		-3.18% [at 102 µM] (inactive)
CC(=O)c1c(-c2ccccc2)c2ccccc2[nH]c1=O	inactive	
